From PubChem BioAssay (Tox21)
Where “and” joins values, the source holds several entries; their conditions need not be identical. Identical values can stand only once. Records with an inconclusive call do not appear. A call without a number means that no potency is given here. More than one record can exist for a structure, and the calls need not agree. Calls of active or inactive are those of the source. Unless noted, the call rests on the fitted dose curve; in most records, active means well fitted curve in the direction sought with a large enough effect in the repeat runs; inconclusive means weak or mixed curves; inactive means no such curve, though single readings can be large; an effect the other way counts as inactive or inconclusive. Residues, ends and D or L forms follow the SMILES beside them.

Columns and labels:
[1] = qHTS assay to identify small molecule agonists of the estrogen receptor alpha (ER-alpha) signaling pathway in the presence of an antagonist - cell viability counter screen (AID 1259386);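 further: series mostly up to about 92 µM; cells exposed to compounds for 22 h at 37 °C before the viability read; nearly all actives have a fitted effect of over 30% in size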
Summary of the method: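 Viability counter screen using VM7Luc4E2 (full-length ER-alpha, four ERE-luciferase). The cells were treated with compounds alongside ICI-182,780 10.0nM for 22hr, and live-cell protease fluorescence was quantified with CellTiter-Fluor.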

[2] = biological target: Progesterone receptor (Homo sapiens) (UniProt P06401); assay: qHTS assay to identify small molecule agonists of the progesterone receptor (PR) signaling pathway (AID 1346784; calls by dose curve; further: nearly all actives have a fitted effect of over 30% in size)
Summary of the method: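 Cells (PR-UAS-bla HEK 293T, GripTite) were plated in assay medium containing 2% charcoal-stripped FBS and incubated 6 hr. Test compounds in DMSO were added for 16 hr at 37C. FRET substrate was then loaded for 2 hr at room temperature before fluorescence reading.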

[3] = biological target: Progesterone receptor (Homo sapiens) (UniProt P06401); assay: qHTS assay to identify small molecule antagonists of the progesterone receptor (PR) signaling pathway (AID 1346795; active means well fitted inhibition curve with a large enough effect in the signal ratio in the repeat runs, not every such curve was filed as active; the % refers to the signal ratio)
Summary of the method: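 Antagonist mode: compounds tested against 1 nM (final) promegestone stimulation in HEK293T cells expressing PR-UAS-bla reporter, 16 hr at 37C, 5% CO2; beta-lactamase activity detected via B/G FRET substrate after 2 hr at room temperature.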

[4] = qHTS assay to identify small molecule antagonists of the progesterone receptor (PR) signaling pathway - cell viability counter screen (AID 1346798); further: series mostly up to about 92 µM; nearly all actives have a fitted effect of over 50% in size
Summary of the method: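 Counter screen for cytotoxicity: viability of PR-UAS-bla HEK293T cells was measured with CellTiter-Glo luminescence following 16 hr compound exposure in the presence of R5020.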

[5] = qHTS assay to identify small molecule agonists of the progesterone receptor (PR) signaling pathway - cell viability counter screen (AID 1346799; calls by dose curve; further: nearly all actives have a fitted effect of over 45% in size)
Summary of the method: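 Cells (PR-UAS-bla HEK293T) are plated at 3,000/well in 2% charcoal-stripped FBS medium, rested 6 hr, dosed and incubated 16 hr at 37C. CellTiter-Glo is then added and luminescence measured after 30 min at room temperature.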

[6] = qHTS assay to identify small molecule antagonists of the TGF-beta/Smad signaling pathway - cell viability counter screen (AID 1346824); further: nearly all actives have a fitted effect of over 50% in size
Summary of the method: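 SBE-bla HEK 293T cells, incubated overnight, then compound plus 0.25 ng/mL TGF-beta1 (stock added) for 5 hr at 37 C. Viability was read in the same wells by CellTiter-Glo luminescence after 30 min at room temperature.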

[7] = qHTS assay to identify small molecule agonists of the TGF-beta/Smad signaling pathway - cell viability counter screen (AID 1346829); further: top concentration of the series differs between compounds; nearly all actives have a fitted effect of over 45% in size
Summary of the method: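 HEK 293T SBE-bla line, 5 hr compound exposure at 37 C, multiplexed CellTiter-Glo viability read by luminescence.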

[8] = qHTS assay to identify small molecule agonists of the TGF-beta/Smad signaling pathway (AID 1346859; active means well fitted activation curve with a large enough effect in the signal ratio in the repeat runs, not every such curve was filed as active; the % refers to the signal ratio; further: series mostly up to about 77 µM)
Summary of the method: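 Reporter line: HEK 293T with stably integrated SBE-controlled beta-lactamase. Compound exposure lasts 5 hr at 37 C and 5% CO2; substrate loading follows for 2 hr at room temperature, with emission read at 460 and 530 nm.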

[9] = Caspase-3/7 induction in HepG2 cells by small molecules, qHTS assay (AID 1346978); further: nearly all actives have a fitted effect of over 15% in size; further: potency means the concentration at half of the fitted maximal effect
Summary of the method: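 Wild-type HepG2 cells, 2,000/well, settled 5 hr at 37 C and 5% CO2, then compound-treated for 17 hr; caspase-3/7 activity read by luminescent Caspase-Glo 3/7 after 30 min at room temperature.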

[10] = Caspase-3/7 induction in CHO-K1 cells by small molecules, qHTS cell viability counter screen (AID 1346979); further: nearly all actives have a fitted effect of over 35% in size
Summary of the method: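 Cytotoxicity counter screen run in parallel with the caspase-3/7 assay: CHO-K1 cells, 16hr compound treatment at 37C, then CellTiter-Fluor for 1hr before fluorescence reading.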

[11] = Caspase-3/7 induction in CHO-K1 cells by small molecules, qHTS assay (AID 1346980); further: nearly all actives have a fitted effect of over 15% in size
Summary of the method: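 Wild-type CHO-K1 cells exposed to compounds for 17hr at 37 C, 5% CO2. Caspase-3/7 activity then measured by Caspase-Glo 3/7 luminescence after 30min at room temperature.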

[12] = Caspase-3/7 induction in HepG2 cells by small molecules, qHTS cell viability counter screen (AID 1346981); further: series mostly up to about 92 µM; nearly all actives have a fitted effect of over 30% in size
Summary of the method: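 Viability determined by CellTiter-Fluor fluorescence in HepG2 wells also used for the luminescent Caspase-Glo 3/7 read. Compounds were present for 16 hr at 37 C, 5% CO2 before reagent addition.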

[13] = biological target: Nuclear receptor subfamily 1 group I member 2 (Homo sapiens) (UniProt O75469); assay: Human pregnane X receptor (PXR) small molecule agonists, qHTS assay (AID 1346982); further: nearly all actives have a fitted effect of over 35% in size; further: potency means the concentration at half of the fitted maximal effect
Summary of the method: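 Compound-induced hPXR transactivation of a CYP3A4 luciferase reporter was scored in HepG2 PXR-Luc cells over 24 hr at 37 C, 5% CO2, by luminescence.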

[14] = biological target: Cytochrome P450 2D6 (Homo sapiens) (UniProt P10635); assay: Cytochrome P450 Family 2 Subfamily D Member 6 (CYP2D6) small molecule antagonists: luciferase reporter qHTS assay (AID 1671196); further: nearly all actives have a fitted effect of over 50% in size; further: potency means the concentration at half of the fitted maximal effect
Summary of the method: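 Each well received CYP2D6 with its proluciferin substrate and chemical, sat 10 min, then got NADPH regeneration solution for 1 h at room temperature. Luminescence in RLU served as the activity measure.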

[15] = biological target: Cytochrome P450 2C19 (Homo sapiens) (UniProt P33261); assay: Cytochrome P450 Family 2 Subfamily C Member 19 (CYP2C19) small molecule antagonists: luciferase reporter qHTS assay (AID 1671197); further: nearly all actives have a fitted effect of over 65% in size; further: potency means the concentration at half of the fitted maximal effect
Summary of the method: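 First, compounds are pinned into enzyme-substrate mix and held 10 min at room temperature. Second, NADPH regeneration solution is added and plates incubate 1 h at 37C. Third, detection reagent is added and luminescence read after 20 min.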

[16] = biological target: Thyrotropin-releasing hormone receptor (Homo sapiens) (UniProt P34981); assay: qHTS assay to identify small molecule antagonists of the thyrotropin-releasing hormone receptor (TRHR) signaling pathway (AID 1346877; active means well fitted inhibition curve with a large enough effect in the repeat runs, not every such curve was filed as active; further: series mostly up to about 51 µM)
Summary of the method: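 Following an 18 h incubation at 37 °C and a 2 h calcium dye load, TRHR-HEK293 cells were exposed to compound (5 min, room temperature) and challenged with TRH, 1 nM final.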

[17] = biological target: Thyrotropin-releasing hormone receptor (Homo sapiens) (UniProt P34981); assay: qHTS assay to identify small molecule agonists of the thyrotropin-releasing hormone receptor (TRHR) signaling pathway (AID 1346891; calls by dose curve;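 further: HEK293 cells expressing TRHR with calcium dye readout; series mostly up to about 58 µM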)
Summary of the method: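 Cells: TRHR-Hek293, seeded and incubated 18 h. Dye loading: 2 h at 37 °C. Compound added from DMSO stock by pin tool. Read-out: kinetic calcium fluorescence over 3 min.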

[18] = Human pregnane X receptor (PXR) small molecule agonists, qHTS cell viability counter screen (AID 1346977); further: nearly all actives have a fitted effect of over 50% in size
Summary of the method: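 Cytotoxicity counter screen run in the same wells as the PXR luciferase assay, using PXR-Luc HepG2 cells in charcoal-stripped serum medium. Viability: CellTiter-Fluor fluorescence after 24hr compound treatment.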

[19] = biological target: Nuclear receptor subfamily 1 group I member 2 (Rattus norvegicus) (UniProt Q9R1A7); assay: Rat pregnane X receptor (rPXR) activation by small molecules, qHTS assay (AID 1346983); conditions: rPXR luciferase reporter cells, One-Glo luminescence, 24 h; stronger effect = higher value; further: nearly all actives have a fitted effect of over 20% in size
Summary of the method: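 Cell-based rPXR activation assay: rPXR cells, 2,000 per well, rested 5hr at 37 C, then exposed to compounds in DMSO for 24 hr at 37 C. Luciferase activity read by One-Glo luminescence after 30 min at room temperature.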

[20] = biological target: Nuclear receptor subfamily 1 group I member 2 (Homo sapiens) (UniProt O75469); assay: CYP3A4 induction through human pregnane X receptor (PXR) by small molecules, qHTS assay (AID 1346984); further: nearly all actives have a fitted effect of over 40% in size
Summary of the method: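 Readings come from a luciferase reporter: DPX-2 cells, which are HepG2 cotransfected with PXR and a CYP3A4-promoter construct, were exposed to test compounds for 24 h at 37C before One-Glo detection.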

Chain of Nuclear receptor subfamily 1 group I member 2 (Homo sapiens) (O75469 whole entry, looked up): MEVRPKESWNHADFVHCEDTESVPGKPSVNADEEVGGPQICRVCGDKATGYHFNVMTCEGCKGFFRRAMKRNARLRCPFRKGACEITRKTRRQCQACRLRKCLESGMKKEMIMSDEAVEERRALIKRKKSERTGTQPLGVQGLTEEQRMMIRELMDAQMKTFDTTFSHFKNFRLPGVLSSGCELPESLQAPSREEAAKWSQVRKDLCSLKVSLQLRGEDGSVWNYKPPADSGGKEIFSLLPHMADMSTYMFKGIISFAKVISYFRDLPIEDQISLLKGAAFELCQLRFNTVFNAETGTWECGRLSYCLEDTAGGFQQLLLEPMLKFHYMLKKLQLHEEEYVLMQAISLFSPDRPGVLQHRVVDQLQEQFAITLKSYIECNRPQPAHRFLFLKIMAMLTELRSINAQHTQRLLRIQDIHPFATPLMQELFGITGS
Chain of Nuclear receptor subfamily 1 group I member 2 (Rattus norvegicus) (Q9R1A7 whole entry, looked up): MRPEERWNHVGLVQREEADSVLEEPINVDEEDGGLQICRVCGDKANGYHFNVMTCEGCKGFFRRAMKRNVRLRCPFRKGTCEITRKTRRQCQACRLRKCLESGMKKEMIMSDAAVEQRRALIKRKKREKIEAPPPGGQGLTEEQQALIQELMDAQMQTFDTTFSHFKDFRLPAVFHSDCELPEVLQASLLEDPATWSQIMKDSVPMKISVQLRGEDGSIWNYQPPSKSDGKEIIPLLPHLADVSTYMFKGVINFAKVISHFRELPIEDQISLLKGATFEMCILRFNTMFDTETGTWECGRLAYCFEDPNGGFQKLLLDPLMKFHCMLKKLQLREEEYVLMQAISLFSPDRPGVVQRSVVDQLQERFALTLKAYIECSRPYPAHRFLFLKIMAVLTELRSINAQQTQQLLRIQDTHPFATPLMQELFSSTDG
Chain of Thyrotropin-releasing hormone receptor (Homo sapiens) (P34981 whole entry, looked up): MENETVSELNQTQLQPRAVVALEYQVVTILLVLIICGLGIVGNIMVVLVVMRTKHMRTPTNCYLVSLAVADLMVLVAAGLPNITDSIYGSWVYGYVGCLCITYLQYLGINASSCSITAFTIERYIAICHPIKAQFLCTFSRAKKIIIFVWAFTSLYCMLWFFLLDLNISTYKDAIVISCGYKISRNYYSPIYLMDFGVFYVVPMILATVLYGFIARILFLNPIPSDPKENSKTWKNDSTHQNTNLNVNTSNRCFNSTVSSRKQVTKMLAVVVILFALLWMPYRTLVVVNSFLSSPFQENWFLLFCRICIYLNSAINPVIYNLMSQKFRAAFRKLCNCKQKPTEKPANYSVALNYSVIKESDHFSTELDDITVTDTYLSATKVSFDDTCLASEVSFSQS
Chain of Cytochrome P450 2D6 (Homo sapiens) (P10635 whole entry, looked up): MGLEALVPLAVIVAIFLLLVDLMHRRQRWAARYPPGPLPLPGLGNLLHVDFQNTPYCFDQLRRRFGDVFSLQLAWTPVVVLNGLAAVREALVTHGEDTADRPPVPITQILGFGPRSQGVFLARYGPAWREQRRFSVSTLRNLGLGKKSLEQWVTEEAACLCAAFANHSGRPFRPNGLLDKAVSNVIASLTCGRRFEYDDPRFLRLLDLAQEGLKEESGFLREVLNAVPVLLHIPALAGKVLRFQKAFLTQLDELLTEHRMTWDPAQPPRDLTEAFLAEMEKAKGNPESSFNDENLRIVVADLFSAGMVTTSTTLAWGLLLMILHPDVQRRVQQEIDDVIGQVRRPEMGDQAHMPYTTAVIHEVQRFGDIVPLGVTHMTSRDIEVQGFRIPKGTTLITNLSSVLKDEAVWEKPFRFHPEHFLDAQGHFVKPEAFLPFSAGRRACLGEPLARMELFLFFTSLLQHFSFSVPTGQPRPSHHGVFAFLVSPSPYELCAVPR
Chain of Progesterone receptor (Homo sapiens) (P06401 whole entry, looked up): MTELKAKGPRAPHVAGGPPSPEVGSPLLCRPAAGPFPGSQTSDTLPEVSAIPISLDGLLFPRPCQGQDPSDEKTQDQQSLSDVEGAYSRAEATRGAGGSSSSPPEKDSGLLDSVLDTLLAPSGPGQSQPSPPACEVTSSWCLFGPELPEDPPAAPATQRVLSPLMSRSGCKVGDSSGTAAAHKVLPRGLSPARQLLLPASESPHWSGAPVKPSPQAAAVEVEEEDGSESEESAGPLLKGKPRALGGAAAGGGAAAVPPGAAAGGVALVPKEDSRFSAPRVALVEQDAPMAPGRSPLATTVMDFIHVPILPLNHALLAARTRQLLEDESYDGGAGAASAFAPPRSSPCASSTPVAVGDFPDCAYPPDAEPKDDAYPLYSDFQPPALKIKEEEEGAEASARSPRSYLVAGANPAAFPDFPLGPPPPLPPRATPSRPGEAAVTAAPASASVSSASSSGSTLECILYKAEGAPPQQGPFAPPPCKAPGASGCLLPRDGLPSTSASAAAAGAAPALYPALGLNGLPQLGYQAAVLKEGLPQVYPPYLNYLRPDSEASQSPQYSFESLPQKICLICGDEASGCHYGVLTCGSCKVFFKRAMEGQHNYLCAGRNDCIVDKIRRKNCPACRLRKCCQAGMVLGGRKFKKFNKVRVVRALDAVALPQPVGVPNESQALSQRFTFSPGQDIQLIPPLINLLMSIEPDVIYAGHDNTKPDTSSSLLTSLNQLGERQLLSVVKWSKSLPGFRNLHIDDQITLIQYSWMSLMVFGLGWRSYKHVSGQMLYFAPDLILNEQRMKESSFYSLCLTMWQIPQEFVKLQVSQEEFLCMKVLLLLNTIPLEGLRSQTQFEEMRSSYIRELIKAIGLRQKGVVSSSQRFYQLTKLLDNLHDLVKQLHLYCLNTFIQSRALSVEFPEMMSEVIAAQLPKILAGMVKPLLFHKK
Chain of Cytochrome P450 2C19 (Homo sapiens) (P33261 whole entry, looked up): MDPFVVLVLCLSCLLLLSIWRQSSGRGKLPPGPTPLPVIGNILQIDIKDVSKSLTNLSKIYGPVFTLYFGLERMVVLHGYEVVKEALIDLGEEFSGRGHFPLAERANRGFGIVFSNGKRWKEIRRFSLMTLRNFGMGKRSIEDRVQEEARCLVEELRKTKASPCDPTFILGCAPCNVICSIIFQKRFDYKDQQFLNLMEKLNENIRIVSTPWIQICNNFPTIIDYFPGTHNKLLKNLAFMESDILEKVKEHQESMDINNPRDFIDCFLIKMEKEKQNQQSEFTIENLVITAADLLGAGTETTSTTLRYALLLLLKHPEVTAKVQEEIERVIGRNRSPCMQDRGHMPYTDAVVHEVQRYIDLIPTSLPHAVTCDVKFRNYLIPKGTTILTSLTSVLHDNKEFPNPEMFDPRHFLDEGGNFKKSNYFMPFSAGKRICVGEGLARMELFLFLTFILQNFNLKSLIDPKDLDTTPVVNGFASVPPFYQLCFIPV

Row | SMILES | Potency [1] | Potency [2] | outcome [3] | Potency [4] | Potency [5] | outcome [6] | Potency [7] | outcome [8] | Potency [9] | Potency [10] | outcome [11] | Potency [12] | Potency [13] | Potency [14] | Potency [15] | outcome [16] | outcome [17] | Potency [18] | max activation [19] | outcome [20]
1 | CCCNC(=O)NS(=O)(=O)c1ccc(Cl)cc1 | inactive | inactive | inactive | inactive | inactive | inactive | inactive | inactive | inactive | inactive | inactive | inactive | inactive | inactive | inactive |  |  |  |  | 
2 | CC(=O)Nc1nnc(S(N)(=O)=O)s1 | inactive | inactive | inactive | inactive | inactive | inactive | inactive | inactive | inactive | inactive | inactive | inactive |  | inactive | inactive | inactive | inactive |  |  | 
3 | C/C=C/c1ccc(OC)cc1 | inactive | inactive | inactive | inactive | inactive | inactive |  | inactive | inactive | inactive | inactive | inactive |  | inactive | inactive and 21.9 µM (active) | inactive | inactive | inactive | -1.43% (inactive) | inactive
4 | Cc1ccc(O)cc1 | inactive | inactive | inactive | inactive | inactive | inactive | inactive | inactive | inactive | inactive | inactive | inactive |  |  |  | inactive | inactive |  |  | 
5 | CCCCCCCCCCCCCCCC(=O)O | inactive | inactive | inactive | inactive | inactive | inactive | inactive | inactive | inactive | inactive | inactive | inactive |  | inactive | 80.5 µM (active) and inactive | inactive | inactive | inactive |  | inactive
6 | OCCc1ccccc1 | inactive | inactive | inactive | inactive | inactive | inactive | inactive | inactive | inactive | inactive | inactive | inactive |  | inactive | inactive | inactive | inactive | inactive |  | 
7 | Cc1ccc(S(=O)(=O)NC(=O)NN2CCCCCC2)cc1 | inactive | inactive | inactive | inactive | inactive | inactive |  | inactive | inactive | inactive | inactive | inactive |  |  |  | inactive | inactive | inactive |  | 
8 | CC(O)C(=O)O (stereo not given) | inactive | inactive | inactive | inactive | inactive | inactive | inactive | inactive | inactive | inactive | inactive | inactive |  | inactive and 11 µM (active) | inactive and 81.1 µM (active) | inactive | inactive |  | -1.38% (inactive) | inactive
9 | O=C(c1ccccc1)C(O)c1ccccc1 (stereo not given) | inactive | inactive | inactive | inactive | inactive | inactive |  | inactive | inactive | inactive | inactive | inactive |  | 39.6 µM (active) and inactive | 17.7 µM (active) and 31.7 µM (active) and 8.71 µM (active) | inactive | inactive | inactive | -4.09% (inactive) | inactive
10 | CCCCC1C(=O)N(c2ccccc2)N(c2ccccc2)C1=O | inactive | inactive | inactive | inactive | inactive | inactive | inactive | inactive | inactive | inactive | inactive | inactive |  | inactive | 5.6 µM (active) and 25.2 µM (active) | inactive | inactive |  |  | 
11 | O=c1ccc2ccccc2o1 | inactive | inactive | inactive | inactive | inactive | inactive | inactive | inactive | inactive | inactive | inactive | inactive |  | inactive | inactive |  |  | inactive |  | inactive
12 | O=c1cc[nH]c(=S)[nH]1 | inactive | inactive | inactive | inactive | inactive | inactive | inactive | inactive | 30.8 µM (active) and inactive | inactive | inactive | inactive | 61.5 µM (active) and inactive | inactive | 28.5 µM (active) and inactive | inactive | inactive |  | -8.7% (inactive) | inactive
13 | COC(=O)[C@H](Cc1ccccc1)NC(=O)[C@@H](N)CC(=O)O (H-Asp-Phe-OMe) | inactive | inactive | inactive | inactive | inactive | inactive | inactive | inactive | inactive | inactive | inactive | inactive |  | inactive | inactive | inactive | inactive | inactive | -3.24% (inactive) and -1.16% (inactive) | inactive
14 | NC(N)=NC(=O)c1nc(Cl)c(N)nc1N | inactive | inactive | inactive | inactive | inactive | inactive | inactive | inactive | inactive | inactive | inactive | inactive | 69 µM (active) and 50.4 µM (active) and inactive | inactive | inactive | inactive | inactive |  |  | 
